Screen size: about 420,000 compounds; about 540 (0.13%) were called active. This is one part of a sample in which actives are shown more often than they occur. Unmarked numbers belong to inactive results. Rule as the data show it: active = activity change below about -50%; inconclusive = mostly about -30% to -49%; inactive = weaker than that.
Biological target: Phosphatidylinositol 4-kinase type 2-alpha (Homo sapiens) (UniProt Q9BTU6)
Experiment: qHTS for small molecular inhibitors of PI4K2A;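 as to activity change, negative = inhibition: -100% = wells without enzyme as full effect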
Conditions: purified PI4K2A, ADP-Glo luminescence, 1 h; at 76.9 µM, stronger effect = lower value
Method in brief: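 Compounds are screened against recombinant PI4K2A using PI as substrate and ATP, the latter dispensed at 300 microM. Reactions run one hour at ambient temperature before ADP-Glo detection; full inhibition defined by wells lacking enzyme.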

Sequence of Phosphatidylinositol 4-kinase type 2-alpha (Homo sapiens) (Q9BTU6 whole entry, looked up): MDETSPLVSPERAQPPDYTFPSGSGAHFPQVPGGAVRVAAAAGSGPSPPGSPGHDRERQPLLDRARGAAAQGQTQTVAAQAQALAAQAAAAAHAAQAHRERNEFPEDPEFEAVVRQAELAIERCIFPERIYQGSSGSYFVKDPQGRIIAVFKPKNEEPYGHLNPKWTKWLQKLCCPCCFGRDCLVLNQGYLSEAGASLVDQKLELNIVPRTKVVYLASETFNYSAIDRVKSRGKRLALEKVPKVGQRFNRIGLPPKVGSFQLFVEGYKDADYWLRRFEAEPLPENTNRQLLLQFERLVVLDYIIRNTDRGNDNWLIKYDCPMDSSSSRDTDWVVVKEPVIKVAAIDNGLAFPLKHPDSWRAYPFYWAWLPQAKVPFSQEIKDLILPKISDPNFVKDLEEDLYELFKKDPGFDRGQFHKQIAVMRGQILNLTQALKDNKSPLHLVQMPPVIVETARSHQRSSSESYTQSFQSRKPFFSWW

SMILES | activity change, negative = inhibition
COc1cc(CNC(=O)c2cc3n(n2)CCCN(Cc2cccc(F)c2)C3=O)cc(OC)c1OC | -0.346%
Cn1c(-c2ccco2)nc2cc3ccccc3cc21 | -59.4% (active)
CCc1ccc(/C=N/NC(=O)c2nnn(-c3nonc3N)c2CN2CCc3ccccc32)cc1 | 2.23%
CC1CC2C3CCC4=CC(=O)C=C[C@]4(C)[C@@]3(F)[C@@H](O)C[C@]2(C)[C@@]1(O)C(=O)CO (some centres undefined) | 2.22%
Cc1cc(C)cc(OCC(=O)Nc2nc(-c3ccc(F)cc3)ns2)c1 | -6.03%
Cc1ccc(NC(=O)Cn2cnc3nc4c(cc3c2=O)CCCC4)cc1Cl | 2.6%
COc1ccc(-c2cn3c(n2)sc2cc(C(=O)Nc4ccccc4F)ccc23)cc1 | -4.68%
O=C(OCC(O)CO)c1ccccc1Nc1ccnc2c(C(F)(F)F)cccc12 (centres undefined) | 0.766%
COc1cccc(NC(=O)CN2C(=O)c3ccccc3Sc3ncccc32)c1 | 0.541%
COc1cccc(C(=O)Nc2ccc(-c3cc(C(F)(F)F)nn3-c3ccccc3)cc2)c1 | 4.36%
COc1cc(/C=C/C(N)=O)cc(OC)c1OC | -0.706%
CCOC(=O)c1cc2c(=O)n3ccccc3nc2n(CCCOC)c1=NC(=O)C(C)(C)Oc1ccc(Cl)cc1 | -2.85%
COc1ccc(OCCn2cc(C(=O)C3CCCCC3)c3ccccc32)cc1 | -0.826%
O=C1COc2ccc(C(=O)COC(=O)c3ccccc3Cl)cc2N1 | 1.21%
CCOc1ccc(NC(=O)c2ccc(NC(=O)COC(=O)c3ccc(NC(=O)CC#N)cc3)cc2)cc1 | -84.7% (active)
CC1(C)OC[C@@H](COC(=O)CCc2ccc(OC[C@@H](O)CNCCNC(=O)N3CCOCC3)cc2)O1 | 2.53%
O=S(=O)(NCCc1nnc2ccc(SCc3ccc(Cl)cc3Cl)nn12)c1ccccc1 | 1.68%
Cc1ccc2onc(CC(=O)N3CCN(c4ccc(Cl)cc4)CC3)c2c1 | 2.89%
CC(=O)c1ccc(NC(=O)COc2ccccc2-c2nc(-c3ccccc3)no2)cc1 | -0.609%
COc1ccc(OC)c(NC(=O)CSc2nc3ccccc3nc2N2CCCCC2)c1 | 3.46%
CCOc1ccc(NC(=O)CSc2c3c(nc4ccccc24)CCCC3)cc1 | -3.16%

SMILES | activity change, negative = inhibition
COC(=O)c1cc(NC(=O)CCS(=O)(=O)c2cc(Br)cc3c2N(C(=O)C2CC2)CC3)cc(C(=O)OC)c1 | 1.45%
CC(C)(C)c1ccc(OCC(=O)N2CCC(c3nc4ccccc4s3)CC2)cc1 | -3.91%
CCC(=O)N1CCc2cc(S(=O)(=O)NC(C(=O)NCCc3ccc(C)cc3)C(C)C)ccc21 (centres undefined) | -3.91%
CCCCOc1ccc(C(=O)Nc2cccc(-c3nc4ccccc4o3)c2C)cc1 | -4.4%
CC1(C)S[C@@H]2[C@H](N=CN3CCCCCC3)C(=O)N2[C@H]1C(=O)O | -3.84%
O=C(Cn1c(=O)n(Cc2cccs2)c(=O)c2cccnc21)Nc1ccc(F)cc1 | -2.3%
CCOC(=O)c1[nH]c(C)c(CCC(=O)N2CCN(c3ccccc3)CC2)c1C | -2.94%
Cc1ccc(S(=O)(=O)c2cn(Cc3ccccc3)c3cc(N4CCCC4)c(F)cc3c2=O)c(C)c1 | 2.36%
Cc1ccccc1NC(=O)c1cc2c([nH]c1=O)CC(C)(C)CC2=O | -0.508%
COc1cccc(C(=O)Nc2ccc3oc(-c4ccc5ccccc5c4)nc3c2)c1 | -2.82%
Cc1ccccc1OCc1nc2c3cnn(-c4ccccc4F)c3ncn2n1 | -3.76%
O=C1CSC(=S)N1/N=C/c1ccc(O)c([N+](=O)[O-])c1 | -62.1% (active)
CCCCC12CN3CC(C)(CN(C1)C3c1ccc(O)c(OC)c1)C2=O (centres undefined) | 0.484%
CNC(=O)c1ccc(-c2nc(CN3CCc4ccccc43)c(C)o2)cc1 | 2.42%
Cc1nonc1C(=O)N/N=C/c1ccc(O)cc1 | -107% (active)
CO/N=C(/C(=O)N[C@@H]1C(=O)N2C(C(=O)O)=C(Cn3nnc(C)n3)CS[C@H]12)c1csc(N)n1 | -10.8%
Cc1ccc(Cl)cc1NC(=O)C(C)n1nnc2sc(-c3ccccc3)cc2c1=O (centres undefined) | 3.33%
O=C(OCCN1CCOCC1)c1cccnc1Nc1cccc(C(F)(F)F)c1 | 1.58%
O=C1CCCc2cc(S(=O)(=O)N3CCCC(C(=O)NCc4ccccc4)C3)ccc2N1 (centres undefined) | -5.19%
CCOc1cc(-c2nnc(SCC(=O)NC3CCCC3)nc2-c2ccc(OC)c(OCC)c2)ccc1OC | 1.43%
CC1(C)O[C@@H]2[C@H](O1)[C@@H](CO)O[C@H]2n1c(N2CCCCC2)nc2c(N)ncnc21 | -54.5% (active)

SMILES | activity change, negative = inhibition
CC1=C(C(=O)OCC(C)C)C(c2ccc(OCc3ccccc3)cc2)N2C(=O)CCSC2=N1 (centres undefined) | 5.39%
CCc1ccccc1NC(=O)c1sc2nc3c(cc2c1N)CN(Cc1ccccc1)CC3 | -2.17%
O=C(NCC(c1cccnc1)N1CCc2ccccc21)c1cccc(C(F)(F)F)c1 (centres undefined) | -0.743%
CCOc1ccccc1CNC(=O)C1CCCN(S(=O)(=O)c2ccc3c(ccn3C)c2)C1 (centres undefined) | 2.73%
CCc1ccccc1NC(=O)Cc1ccc(NC(=O)N2CCCCc3ccccc32)cc1 | -0.392%
O=c1nc(N/N=C/c2ccco2)cn[nH]1 | -22.5%
COc1ccc(CCNC(=O)CCCn2c(=O)c3ccccc3n(Cc3ccc(F)cc3Cl)c2=O)cc1OC | 1.26%
CCCCOc1ccc(C(=O)N2CC(=O)Nc3ccc(Br)cc3C2c2ccc(F)cc2)cc1 (centres undefined) | 0.252%
COc1ccc(C(=O)Nc2ccccc2C(=O)N/N=C/c2ccc(O)c(OC)c2)cc1 | -68.9% (active)
O=C(Nc1ccc(Br)cc1)c1ccc(Br)c(S(=O)(=O)NCc2ccccc2)c1 | -0.252%
CCC(C)NC(=O)Cn1c(=O)n(-c2ccc(Cl)cc2)c(=O)c2c3c(sc21)CCCC3 (centres undefined) | -10.3%
COc1ccc(-c2cc(C(=O)NC(Cc3c[nH]c4ccccc34)C(=O)O)c(C)o2)cc1OC (centres undefined) | -4.82%
O=C(COC(=O)c1ccccc1)c1ccc2c(c1)OCCO2 | -52.5% (active)
Cc1ccc2oc(=O)c3cnn(CC(=O)NCc4ccccc4Cl)c3c2c1 | 2.09%
CCOC(=O)c1ccc(N2C(=O)c3[nH]nc(-c4ccccc4)c3C2c2ccc(C(C)C)cc2)cc1 (centres undefined) | 4.25%
CCc1ccc(CN(Cc2ccco2)C(=O)COc2ccc(Cl)c(C)c2)cc1 | -7.93%
CCC(C(=O)Nc1cccc(-c2nc3cccnc3s2)c1C)c1ccccc1 (centres undefined) | 6.98%
CCC1=Nc2cc(C(=O)NCC(C)c3ccccc3)ccc2Sc2ccc(C)cc21 (centres undefined) | -0.814%
C=CC1(C)CC(=O)C2(O)C(C)(O1)C(OC(C)=O)C(O)C1C(C)(C)CCC(O)C12C (centres undefined) | -8.1%
CCC(=O)Nc1ccccc1-c1nc2ccccc2n(CC(=O)Nc2ccc(C)c(C)c2)c1=O | 0.486%
CCOC(=O)c1c(C)[nH]c(C)c1S(=O)(=O)NCC(=O)NCc1cccc(C)c1 | -4.08%

SMILES | activity change, negative = inhibition
CCOc1ccc(NS(=O)(=O)c2ccc(N)cc2)nn1 | -1.1%
CSc1ccccc1-c1nnc(NC(=O)c2ccc3c(c2)OCCO3)o1 | 3.71%
COC(=O)/C=C(/C)N | -1.85%
Cc1oc2ncnc(N3CCOCC3)c2c1C(=O)NCCc1ccccc1 | 5.54%
CC(C)Oc1ccc(/C=N/NC(=O)c2nnn(-c3nonc3N)c2CN(C)C2CCCCC2)cc1 | -0.0382%
COc1ccc(-c2cc(=O)oc3cc(OCC(=O)N[C@@H](Cc4c[nH]c5ccccc45)C(=O)O)ccc23)cc1 | -51.9% (active)
O=C(COc1cccc(F)c1)Oc1ccc(C(=O)c2ccccc2)cc1 | -2.11%
Cc1cc2oc(C(=O)N(Cc3ccc(Cl)cc3)Cc3ccco3)c(C)c2cc1Cl | -5.36%
NCC[C@H](O)C(=O)N[C@@H]1C[C@H](N)[C@@H](O[C@H]2O[C@H](CN)[C@@H](O)[C@H](O)[C@@H]2O)[C@H](O)[C@@H]1O[C@H]1O[C@H](CO)[C@@H](O)[C@H](N)[C@@H]1O | inactive
CCOc1ccccc1NC(=O)CN1CCN(S(=O)(=O)c2ccc(Br)cc2)CC1 | -3.13%
CO[C@]1(NC(=O)CSC(F)F)C(=O)N2C(C(=O)O)=C(CSc3nnnn3CCO)CO[C@H]21 | -0.764%
Cc1ccc(Oc2c(C(F)(F)F)oc3c(CN4CCCCC4)c(O)ccc3c2=O)cc1 | -2.18%
COc1ccc2c(c1)c(C(=O)N/N=C/c1cccs1)c(C)n2C | -1.53%
COc1ccc(C2=NC3(CCCCC3)N(CC(=O)Nc3ccc(C(C)C)cc3)C2=O)cc1 | -3.85%
COc1ccc(-c2onc(C)c2C)cc1S(=O)(=O)NCCc1ccccc1 | 0.384%
COc1ccccc1N1CCN(C2C(=O)c3ccccc3N2C(C)=O)CC1 (centres undefined) | 2.81%
CCCn1c2ccccc2c2cnn(CC(=O)N(CC)c3cc(C)ccc3C)c(=O)c21 | -0.786%
O=C1/C(=C\c2ccc([N+](=O)[O-])cc2)CS(=O)(=O)C/C1=C/c1ccc([N+](=O)[O-])cc1 | -53% (active)
CCCCOc1ccc(CNC(=O)c2ccc3c(c2)N(C)C(=O)C2CCCCN32)cc1 (centres undefined) | 1.06%
c1ccc(Cc2c(-c3ccco3)nc3c4ccccc4ccn23)cc1 | -13.4%
CCCCOc1ccc(CN2C(=O)C(=O)c3cc(Br)cc(C)c32)cc1OC | 13%

— PubChem BioAssay AID1346378 (National Center for Advancing Translational Sciences (NCATS), 2018)
